# Results from PubChem BioAssay (NCATS).
# Results filed as inconclusive are left out. Where a call stands in place of a potency, no number is given. Calls of active or inactive are those of the source. The call rests on the fitted dose curve; in most records, active means well fitted curve in the direction sought with a large enough effect; inconclusive means small, poorly fitted or top-dose-only effect, or another doubt; inactive means no such curve, though single readings can be large; an effect the other way counts as inactive or inconclusive.
# Key:
# [1] = qHTS of pediatric cancer cell lines to identify multiple opportunities for drug repurposing: Primary screen for MG 63 (6-TG R) cells (AID 1347105); further: nearly all actives have a fitted effect of over 50% in size; further: potency means the concentration at half of the fitted maximal effect
# Outline: (§1)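 Viability was measured as metabolically active cells after 48 hours of treatment, read by CellTiter-Glo luminescence. Compounds were tested at multiple final concentrations, giving concentration-response curves.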
# [2] = qHTS of pediatric cancer cell lines to identify multiple opportunities for drug repurposing: Primary screen for control Hh wild type fibroblast cells (AID 1347106);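 further: series mostly up to about 46 µM; a drop in luminescence marks cytotoxicity and a rise apparent proliferation; nearly all actives have a fitted effect of over 55% in size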
# Outline: (§2)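 Cells (500-1,000/well) in growth media were settled 5 h at 37 degrees C, then given compounds for 48 h. Viability was read as CellTiter-Glo luminescence. Primary runs used MIPE at 11 points (0.78 nM-46 µM) and NPC at 8 points (0.59 nM-46 µM); follow-ups used 11 points.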
# [3] = qHTS of pediatric cancer cell lines to identify multiple opportunities for drug repurposing: Primary screen for Rh30 cells (AID 1347107); further: series mostly up to about 46 µM; nearly all actives have a fitted effect of over 75% in size
# Outline: as §2
# [4] = qHTS of pediatric cancer cell lines to identify multiple opportunities for drug repurposing: Primary screen for Rh41 cells (AID 1347108);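 further: series mostly up to about 46 µM; luminescence drop marks cytotoxic hits; nearly all actives have a fitted effect of over 70% in size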
# Outline: as §1
# [5] = qHTS of pediatric cancer cell lines to identify multiple opportunities for drug repurposing: Confirmatory screen for NB1643 cells (AID 1347109); further: nearly all actives have a fitted effect of over 45% in size
# Outline: as §2
SMILES,Potency [1],Potency [2],Potency [3],Potency [4],Potency [5]
CCCCCCCCNC(C)C(O)c1ccc(SC(C)C)cc1 (centres undefined),26.6 µM (active),inactive,,,
CCc1oc2ccccc2c1C(=O)c1cc(I)c(O)c(I)c1,inactive,inactive,inactive,inactive,
CN1CCc2cccc3c2[C@H]1Cc1ccc(O)c(O)c1-3,,inactive,,,
CN1CCN(C2=Nc3cc(F)ccc3Cc3ccccc32)CC1,,inactive,inactive,inactive,
O=C(c1ccc(F)cc1)C1CCN(CCn2c(=S)[nH]c3ccccc3c2=O)CC1,inactive,inactive,inactive,inactive,
CCOC(=O)c1ccc(N)cc1,,inactive,inactive,inactive,
CCCCCCCCCCCCOCCOCCOCCOCCOCCOCCOCCOCCOCCO,,inactive,inactive,,inactive
CN(C)CCC[C@@]1(c2ccc(F)cc2)OCc2cc(C#N)ccc21,inactive,inactive,inactive,inactive,
Cc1ccc(O)c([C@H](CCN(C(C)C)C(C)C)c2ccccc2)c1,inactive,inactive,,inactive,
O=C(Nc1ncc([N+](=O)[O-])s1)c1cccs1,,inactive,,,
CC[C@]12CCCN3CCc4c(n(c5ccccc45)C(=O)C1)[C@@H]32,,inactive,,,
